# Shiga inhibitor: Shiga toxin inhibition; inhibition, % at 38.7 µM; hit rate 9.2% among 290,000; Vero cells, Shiga toxin protein synthesis inhibition reporter; in the data active = inhibition mostly above about 28%, no sharp cut-off; inactive = mostly below about 43%; also: 0% is about no effect
# NS1 inh: inhibitors of influenza NS1 protein function | Potency, µM (series often up to 46.1 µM), without a hit: at the highest dose activity, positive = more growth | hit rate 0.4% among 270,000 | AID 2326; calls by dose curve; also: potency is read from the fitted curve at half-maximal effect; actives are rising curves; nearly all actives have a fitted effect of over 50% in size
#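 S. cerevisiae expressing influenza A NS1, grown in glucose, washed, then diluted 1:100 into pH 6.0 -URA galactose medium with 23 nl compound. Growth recovery read as OD600; NS1-free strain serves as control.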
# Pf growth 96h: P. falciparum growth inhibition at 96 hour, primary screen for plastid delayed-death inhibitors; P. falciparum luciferase reporter growth, 96 h; Potency, µM (series often up to 28.7 µM), inactives show at the top dose activity change, negative = inhibition, most hits filed as inhibitors; hit rate 6.9% among 320,000; AID 504834; also: potency is read from the fitted curve at half-maximal effect; % is scaled to controls: 0 for no effect and ±100 for the full control effect
#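 Cell-based qHTS: luciferase-tagged P. falciparum in erythrocytes (2% hematocrit, 0.05% parasitemia final) incubated with compounds for 96 hours, 37 C, 5% CO2; luciferase detection reagent then added and luminescence measured.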
# Giardia FBPA inh: blocks Giardia fructose-bisphosphate aldolase activity; A8B2U2; purified Giardia FBPA; Potency, µM (top dose mostly 59.6 µM), for the others: at the highest dose activity, negative = inhibition, usual class: inhibitors; hit rate 0.71% among 290,000; AID 2451; also: potency is read from the fitted curve at half-maximal effect; % is scaled to controls: 0 for no effect and ±100 for the full control effect; nearly all actives have a fitted effect of over 55% in size
# Target sequence (A8B2U2 whole entry, looked up): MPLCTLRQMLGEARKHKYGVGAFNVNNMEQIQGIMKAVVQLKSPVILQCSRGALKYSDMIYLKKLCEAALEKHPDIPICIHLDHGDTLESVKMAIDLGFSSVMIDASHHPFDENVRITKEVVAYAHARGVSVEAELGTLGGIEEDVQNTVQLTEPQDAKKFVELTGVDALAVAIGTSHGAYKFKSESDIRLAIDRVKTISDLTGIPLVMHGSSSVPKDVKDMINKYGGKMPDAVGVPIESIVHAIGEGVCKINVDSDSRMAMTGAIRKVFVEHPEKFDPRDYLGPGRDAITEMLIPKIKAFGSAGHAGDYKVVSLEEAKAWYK
#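 40 nM FBPA preincubated 10 min at RT with compound (up to 57.5 uM final), then substrate plus GAPDH/TPI/NAD/arsenate coupling and diaphorase/resazurin added. Fluorescence read after 20 min at RT, 525/598 nm.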
# Pf growth 48h: P. falciparum growth inhibition at 48 hours (one generation); P. falciparum luciferase growth in erythrocytes, 48 h; Potency, µM (top dose mostly 28.7 µM), for inactives: at the top dose activity change, negative = inhibition, most hits filed as inhibitors; hit rate 5.9% among 310,000; AID 504832; also: potency is read from the fitted curve at half-maximal effect; % is scaled to controls: 0 for no effect and ±100 for the full control effect
#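 Growth was read as firefly luciferase luminescence after a 48 h, 37 C, 5% CO2 exposure of compounds to reporter-bearing P. falciparum cultures (0.1% parasitemia, 2% hematocrit final) in Albumax-supplemented RPMI 1640.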
# CHX counter: counter-screen hit for Shiga toxin inhibitors, cycloheximide; max response, %; hit rate 12% among 300,000; cell reporter, cycloheximide protein synthesis inhibition counterscreen; in the data active = max response mostly above about 13%, no sharp cut-off; inactive = mostly below about 14%; also: read at 38.3 µM for the half of the compounds with a filed dose; 0% is about no effect
# * hit, by the source's call; ? = inconclusive; · = not tested or not shown. Sampled rows, rich in hits. Any-hit rate of the full collection: about 21%. Unless noted, calls follow the shape of the dose curve; as a rule, active = well fitted curve in the direction sought with a large enough effect; inconclusive = small, poorly fitted or top-dose-only effect, or another doubt; inactive = no such curve, though single readings can be large; an effect the other way counts as inactive or inconclusive.
SMILES,Shiga inhibitor,NS1 inh,Pf growth 96h,Giardia FBPA inh,Pf growth 48h,CHX counter
COc1ccc(C2CC(c3ccc4ccccc4c3)=NN2C(=O)CNC2CCCCC2)cc1 (configuration not stated),16,6%,?,?,?,3
CC1CCc2nc(NC(=O)C3COc4ccccc4O3)sc2C1 (configuration not stated),11,6%,180%,-8%,52%,19
COc1ccc(OC)c(C(c2nnnn2Cc2ccccc2)N2CCN(C)CC2)c1 (configuration not stated),-9,-4%,3%,-14%,-11%,-3
N=c1c(C(=O)NCCN2CCOCC2)cc2c(=O)n3ccccc3nc2n1Cc1ccc(F)cc1,-3,4%,10µM*,·,9.3µM*,7
Cc1cc(NC(=O)c2ccco2)ccc1NC(=O)Cc1cccs1,32*,2%,6.6µM*,0%,61%,20*
CC(C)(C)C(=O)NC1(C(F)(F)F)NC(=O)N(Cc2ccccc2)C1=O (configuration not stated),9,6%,9%,3%,10%,4
O=C(NCc1cn2ccccc2n1)c1ccco1,37,16%,-12%,14%,60%,25*
Cn1cnc2cc(NCc3ccccc3Cl)ccc21,105*,-7%,117%,3%,83%,39*
CCOc1cccc(C(=O)Nc2ccc3[nH]ncc3c2)c1,22*,7%,-2%,-2%,144%,36*
CCOc1cc2c3c(c1)C1(C(=O)N3C(C)(C)CC2C)C(C#N)=C(N)N2C(=C1C#N)Nc1ccccc12 (configuration not stated),19,?,?,?,3.3µM*,-3
COC(=O)c1c(SCc2ccc(C#N)cc2)nc(=O)[nH]c1C,-14,-6%,14%,11%,0%,-2
COC(C(=O)C(O)C(C)O)C1Cc2cc3cc(OC4CC(OC5CC(O)C(OC)C(C)O5)C(OC(C)=O)C(C)O4)c(C)c(O)c3c(O)c2C(=O)C1OC1CC(OC2CC(OC3CC(C)(O)C(OC(C)=O)C(C)O3)C(O)C(C)O2)C(O)C(C)O1 (configuration not stated),·,·,?,·,0.12µM*,·
CCN(CC)c1c([N+](=O)[O-])c(=O)n(CC)c2ccccc12,-3,-7%,?,-21%,13µM*,-1
CC(C)OCCCNC(=O)CCCC(=O)Nc1ccc(OCCc2ccccc2)cc1,1,-17%,?,17%,-21%,3
COc1ccc(N=C2SC(CC(=O)Nc3ccc(F)cc3)C(=O)N2Cc2ccco2)cc1 (configuration not stated),28,8%,?,-4%,?,12
Nc1nonc1NN=C1CCCCC1,77,3%,14%,-10%,27%,12*
O=C(NC1CCCCC1NC(=O)c1cccs1)c1cccs1 (configuration not stated),-6,7%,?,3%,-5%,1
COc1ccc(OCc2cc(C(=O)NCC3CCOCC3)no2)c(Cl)c1,54*,-3%,?,-2%,8%,51*
CCCOC(=O)c1c(N)n(Cc2cccs2)c2nc3ccccc3nc12,-17,3%,7.4µM*,-8%,·,-8
CC(C(=O)OCC(=O)c1cccc([N+](=O)[O-])c1)N1C(=O)C2C3CCC(C3)C2C1=O (configuration not stated),-2,11%,?,3%,-4%,-3
COc1ccc(-c2c(C3C4C=CCC(C)C4C(=O)N3Cc3ccccc3)ccc3ccccc23)cc1OC (configuration not stated),20,·,·,-5%,·,6
Nc1ccc(S(=O)(=O)Nc2cccc3cccnc23)cc1,-4,·,·,-24%,·,6
c1cncc(-c2nc(NCc3cccs3)c3ccccc3n2)c1,-12,·,13µM*,-7%,?,-1
Fc1ccc(Oc2cnc3ccccc3n2)cc1,39*,·,-13%,-2%,22%,22
O=C(NCc1ccccc1)C1=C[C@@H](c2coc3ccccc3c2=O)C[C@@H](OCc2ccc(CO)cc2)O1,-15,2%,4.1µM*,7%,?,-1
SMILES,Shiga inhibitor,NS1 inh,Pf growth 96h,Giardia FBPA inh,Pf growth 48h,CHX counter
COc1ccccc1C(=O)Nc1ccc(OCC(=O)N2CC(C)OC(C)C2)cc1 (configuration not stated),·,·,-15%,·,60%,·
CC1(C(=O)NCc2ccc(Cl)c(Cl)c2)Oc2cccnc2NC1=O (configuration not stated),-3,-4%,5.2µM*,3%,?,-7
CC(=O)N1CCN(S(=O)(=O)c2cccc(C(=O)OCC(=O)N3CC(=O)Nc4ccccc43)c2)CC1,25,·,7%,3%,-7%,16*
C=CCCCCCCCC(=O)OC,-4,4%,6%,14%,?,11
O=S(=O)(Nc1cccc(S(=O)(=O)N2CCCC2)c1)c1cccc(Br)c1,·,·,-16%,·,-7%,·
CS(=O)(=O)c1ccc(C(=O)OC2CCOC2=O)cc1[N+](=O)[O-] (configuration not stated),2,0%,?,·,6.6µM*,-1
Cn1cccc1C(=O)N1CCC[C@@]2(CCN(c3ncccn3)C2)C1,·,·,·,5%,·,·
COC(=O)C1=C(c2ccc(F)cc2OCc2ccccc2)C[C@@H]2CC[C@H]1N2C(=O)NCc1cccc(C(F)(F)F)c1,·,·,?,·,4.7µM*,·
CCCc1ccc(C(=O)/C=C/N(C)C)cc1,42*,-3%,18%,5%,290%,14*
CN1CCN(C(=O)c2ccc(NS(=O)(=O)c3cccc([N+](=O)[O-])c3)cc2)CC1,·,·,8%,·,58%,·
N#Cc1ccc(CN2CCCC3(CCN(C(=O)c4csnn4)CC3)C2)cc1,·,·,·,1%,·,·
COc1ccc(NC(=O)c2cc(C(C)C)on2)c(OC)c1,114*,-14%,?,-9%,225%,53*
Cn1cccc1C(=O)N1CCC2(CC1)CN(Cc1cc(C(F)(F)F)cc(C(F)(F)F)c1)C2,·,·,·,1%,·,·
COc1ccccc1OCc1ccc(C(=O)NN)o1,42*,4%,0%,1%,0%,19*
